# Source: PMC11062922 (Nature Chemical Biology, 2023)
# Read-outs that look alike come from different tables or passages of the source.
# Legend:
# [1] = system: TNK1; conditions: read-out: apparent Kd, n = 1
# [2] = system: TTK; conditions: read-out: apparent Kd, n = 1
# [3] = compound concentrations:100 nM and 1000 nM (sheet 'Lestaurtinib' of Supplementary Table 1),run:Lestaurtinib_02496_R2,Plate:MR013
# [4] = compound concentrations:100 nM and 1000 nM (sheet 'Lestaurtinib' of Supplementary Table 1),run:Lestaurtinib_02566_R1,Plate:MR014
# [5] = compound concentrations:100 nM and 1000 nM (sheet 'Lestaurtinib' of Supplementary Table 1),run:Lestaurtinib_02566_R2,Plate:MR014
# [6] = compound concentrations:100 nM and 1000 nM (sheet 'Lestaurtinib' of Supplementary Table 1),run:Lestaurtinib_02566_R3,Plate:MR014
# [7] = compound concentrations:100 nM and 1000 nM (sheet 'Lestaurtinib' of Supplementary Table 1),run:Lestaurtinib_02572_R2,Plate:MR015
# [8] = compound concentrations:100 nM and 1000 nM (sheet 'Lestaurtinib' of Supplementary Table 1),run:Lestaurtinib_02577_R3,Plate:MR016
# [9] = compound concentrations:100 nM and 1000 nM (sheet 'Lestaurtinib' of Supplementary Table 1),run:Lestaurtinib_02606_R3,Plate:MR019
# [10] = compound concentrations:100 nM and 1000 nM (sheet 'Lestaurtinib' of Supplementary Table 1),run:Lestaurtinib_02624_R1,Plate:MR020
# [11] = compound concentrations:100 nM and 1000 nM (sheet 'Lestaurtinib' of Supplementary Table 1),run:Lestaurtinib_02624_R3,Plate:MR020
# [12] = compound concentrations:100 nM and 1000 nM (sheet 'Lestaurtinib' of Supplementary Table 1),run:Lestaurtinib_02724_R1,Plate:MR021
# [13] = compound concentrations:100 nM and 1000 nM (sheet 'Lestaurtinib' of Supplementary Table 1),run:Lestaurtinib_02748_R2,Plate:MR024
# [14] = compound concentrations:100 nM and 1000 nM (sheet 'Lestaurtinib' of Supplementary Table 1),run:Lestaurtinib_02752_R2,Plate:MR025
# [15] = compound concentrations:100 nM and 1000 nM (sheet 'Lestaurtinib' of Supplementary Table 1),run:Lestaurtinib_02765_R2,Plate:MR026
# [16] = compound concentrations:100 nM and 1000 nM (sheet 'Lestaurtinib' of Supplementary Table 1),run:Lestaurtinib_02765_R3,Plate:MR026
# [17] = compound concentrations:100 nM and 1000 nM (sheet 'Lestaurtinib' of Supplementary Table 1),run:Lestaurtinib_02768_R2,Plate:MR028
# [18] = compound concentrations:100 nM and 1000 nM (sheet 'Lestaurtinib' of Supplementary Table 1),run:Lestaurtinib_02795_R3,Plate:MR022
# [19] = compound concentrations:100 nM and 1000 nM (sheet 'Lestaurtinib' of Supplementary Table 1),run:Lestaurtinib_02802_R1,Plate:MR029
# [20] = compound concentrations:100 nM and 1000 nM (sheet 'Lestaurtinib' of Supplementary Table 1),run:Lestaurtinib_03260_R1,Plate:MR033
# [21] = compound concentrations:100 nM and 1000 nM (sheet 'Lestaurtinib' of Supplementary Table 1),run:Lestaurtinib_03260_R2,Plate:MR033
substance,measurement,setting,value
Lestaurtinib,potency estimated from few doses,"[1]; compound concentrations:100 nM and 1000 nM (sheet 'Lestaurtinib' of Supplementary Table 1),run:Lestaurtinib_02438_R3,Plate:MR008",0.0713 µM
same,potency estimated from few doses,"[1]; compound concentrations:100 nM and 1000 nM (sheet 'Lestaurtinib' of Supplementary Table 1),run:Lestaurtinib_02443_R3,Plate:MR009",0.143 µM
same,potency estimated from few doses,"[1]; compound concentrations:100 nM and 1000 nM (sheet 'Lestaurtinib' of Supplementary Table 1),run:Lestaurtinib_02473_R2,Plate:MR010",0.0986 µM
same,potency estimated from few doses,"[1]; compound concentrations:100 nM and 1000 nM (sheet 'Lestaurtinib' of Supplementary Table 1),run:Lestaurtinib_02482_R3,Plate:MR011",0.222 µM
same,potency estimated from few doses,"[1]; compound concentrations:100 nM and 1000 nM (sheet 'Lestaurtinib' of Supplementary Table 1),run:Lestaurtinib_02487_R3,Plate:MR012",0.0818 µM
same,potency estimated from few doses,[1]; [3],0.0952 µM
same,potency estimated from few doses,[1]; [4],0.25 µM
same,potency estimated from few doses,[1]; [5],0.221 µM
same,potency estimated from few doses,[1]; [6],0.208 µM
same,potency estimated from few doses,[1]; [7],0.0534 µM
same,potency estimated from few doses,"[1]; compound concentrations:100 nM and 1000 nM (sheet 'Lestaurtinib' of Supplementary Table 1),run:Lestaurtinib_02577_R1,Plate:MR016",0.24 µM
same,potency estimated from few doses,[1]; [8],0.209 µM
same,potency estimated from few doses,"[1]; compound concentrations:100 nM and 1000 nM (sheet 'Lestaurtinib' of Supplementary Table 1),run:Lestaurtinib_02584_R3,Plate:MR017",0.22 µM
same,potency estimated from few doses,"[1]; compound concentrations:100 nM and 1000 nM (sheet 'Lestaurtinib' of Supplementary Table 1),run:Lestaurtinib_02606_R2,Plate:MR019",0.0451 µM
same,potency estimated from few doses,[1]; [9],0.274 µM
same,potency estimated from few doses,[1]; [10],0.219 µM
same,potency estimated from few doses,[1]; [11],0.0917 µM
same,potency estimated from few doses,[1]; [12],0.256 µM
same,potency estimated from few doses,"[1]; compound concentrations:100 nM and 1000 nM (sheet 'Lestaurtinib' of Supplementary Table 1),run:Lestaurtinib_02724_R3,Plate:MR021",0.06 µM
same,potency estimated from few doses,[1]; [13],0.097 µM
same,potency estimated from few doses,"[1]; compound concentrations:100 nM and 1000 nM (sheet 'Lestaurtinib' of Supplementary Table 1),run:Lestaurtinib_02752_R1,Plate:MR025",0.245 µM
same,potency estimated from few doses,[1]; [14],0.209 µM
same,potency estimated from few doses,"[1]; compound concentrations:100 nM and 1000 nM (sheet 'Lestaurtinib' of Supplementary Table 1),run:Lestaurtinib_02752_R3,Plate:MR025",0.208 µM
same,potency estimated from few doses,"[1]; compound concentrations:100 nM and 1000 nM (sheet 'Lestaurtinib' of Supplementary Table 1),run:Lestaurtinib_02765_R1,Plate:MR026",0.352 µM
same,potency estimated from few doses,[1]; [15],0.275 µM
same,potency estimated from few doses,[1]; [16],0.357 µM
same,potency estimated from few doses,"[1]; compound concentrations:100 nM and 1000 nM (sheet 'Lestaurtinib' of Supplementary Table 1),run:Lestaurtinib_02766_R2,Plate:MR027",0.0207 µM
same,potency estimated from few doses,"[1]; compound concentrations:100 nM and 1000 nM (sheet 'Lestaurtinib' of Supplementary Table 1),run:Lestaurtinib_02766_R3,Plate:MR027",0.0557 µM
same,potency estimated from few doses,[1]; [17],0.0792 µM
same,potency estimated from few doses,"[1]; compound concentrations:100 nM and 1000 nM (sheet 'Lestaurtinib' of Supplementary Table 1),run:Lestaurtinib_02768_R3,Plate:MR028",0.115 µM
same,potency estimated from few doses,[1]; [18],0.213 µM
same,potency estimated from few doses,[1]; [19],0.0819 µM
same,potency estimated from few doses,"[1]; compound concentrations:100 nM and 1000 nM (sheet 'Lestaurtinib' of Supplementary Table 1),run:Lestaurtinib_03172_R2,Plate:MR031",0.211 µM
same,potency estimated from few doses,"[1]; compound concentrations:100 nM and 1000 nM (sheet 'Lestaurtinib' of Supplementary Table 1),run:Lestaurtinib_03172_R3,Plate:MR031",0.0854 µM
same,potency estimated from few doses,"[1]; compound concentrations:100 nM and 1000 nM (sheet 'Lestaurtinib' of Supplementary Table 1),run:Lestaurtinib_03252_R1,Plate:MR032",0.243 µM
same,potency estimated from few doses,[1]; [20],0.279 µM
same,potency estimated from few doses,[1]; [21],0.258 µM
same,potency estimated from few doses,"[2]; compound concentrations:100 nM and 1000 nM (sheet 'Lestaurtinib' of Supplementary Table 1),run:Lestaurtinib_02339_R1,Plate:MR001",1.93 µM
same,potency estimated from few doses,"[2]; compound concentrations:100 nM and 1000 nM (sheet 'Lestaurtinib' of Supplementary Table 1),run:Lestaurtinib_02339_R2,Plate:MR001",0.812 µM
same,potency estimated from few doses,"[2]; compound concentrations:100 nM and 1000 nM (sheet 'Lestaurtinib' of Supplementary Table 1),run:Lestaurtinib_02364_R2,Plate:MR002",1.82 µM
same,potency estimated from few doses,"[2]; compound concentrations:100 nM and 1000 nM (sheet 'Lestaurtinib' of Supplementary Table 1),run:Lestaurtinib_02364_R3,Plate:MR002",1.13 µM
same,potency estimated from few doses,"[2]; compound concentrations:100 nM and 1000 nM (sheet 'Lestaurtinib' of Supplementary Table 1),run:Lestaurtinib_02367_R1,Plate:MR003",0.172 µM
same,potency estimated from few doses,"[2]; compound concentrations:100 nM and 1000 nM (sheet 'Lestaurtinib' of Supplementary Table 1),run:Lestaurtinib_02367_R2,Plate:MR003",2.19 µM
same,potency estimated from few doses,"[2]; compound concentrations:100 nM and 1000 nM (sheet 'Lestaurtinib' of Supplementary Table 1),run:Lestaurtinib_02422_R1,Plate:MR006",0.786 µM
same,potency estimated from few doses,"[2]; compound concentrations:100 nM and 1000 nM (sheet 'Lestaurtinib' of Supplementary Table 1),run:Lestaurtinib_02422_R2,Plate:MR006",1.69 µM
same,potency estimated from few doses,"[2]; compound concentrations:100 nM and 1000 nM (sheet 'Lestaurtinib' of Supplementary Table 1),run:Lestaurtinib_02422_R3,Plate:MR006",1.63 µM
same,potency estimated from few doses,"[2]; compound concentrations:100 nM and 1000 nM (sheet 'Lestaurtinib' of Supplementary Table 1),run:Lestaurtinib_02437_R1,Plate:MR007",0.0949 µM
same,potency estimated from few doses,"[2]; compound concentrations:100 nM and 1000 nM (sheet 'Lestaurtinib' of Supplementary Table 1),run:Lestaurtinib_02437_R3,Plate:MR007",1.43 µM
same,potency estimated from few doses,"[2]; compound concentrations:100 nM and 1000 nM (sheet 'Lestaurtinib' of Supplementary Table 1),run:Lestaurtinib_02438_R1,Plate:MR008",0.8 µM
same,potency estimated from few doses,"[2]; compound concentrations:100 nM and 1000 nM (sheet 'Lestaurtinib' of Supplementary Table 1),run:Lestaurtinib_02438_R2,Plate:MR008",1.97 µM
same,potency estimated from few doses,"[2]; compound concentrations:100 nM and 1000 nM (sheet 'Lestaurtinib' of Supplementary Table 1),run:Lestaurtinib_02443_R1,Plate:MR009",1.4 µM
same,potency estimated from few doses,"[2]; compound concentrations:100 nM and 1000 nM (sheet 'Lestaurtinib' of Supplementary Table 1),run:Lestaurtinib_02473_R1,Plate:MR010",0.95 µM
same,potency estimated from few doses,"[2]; compound concentrations:100 nM and 1000 nM (sheet 'Lestaurtinib' of Supplementary Table 1),run:Lestaurtinib_02496_R1,Plate:MR013",1.37 µM
same,potency estimated from few doses,[2]; [3],1.41 µM
same,potency estimated from few doses,[2]; [4],0.936 µM
same,potency estimated from few doses,[2]; [5],0.821 µM
same,potency estimated from few doses,[2]; [6],0.717 µM
same,potency estimated from few doses,[2]; [7],1.84 µM
same,potency estimated from few doses,"[2]; compound concentrations:100 nM and 1000 nM (sheet 'Lestaurtinib' of Supplementary Table 1),run:Lestaurtinib_02572_R3,Plate:MR015",1.44 µM
same,potency estimated from few doses,[2]; [8],1.7 µM
same,potency estimated from few doses,"[2]; compound concentrations:100 nM and 1000 nM (sheet 'Lestaurtinib' of Supplementary Table 1),run:Lestaurtinib_02601_R1,Plate:MR018",1.37 µM
same,potency estimated from few doses,"[2]; compound concentrations:100 nM and 1000 nM (sheet 'Lestaurtinib' of Supplementary Table 1),run:Lestaurtinib_02601_R2,Plate:MR018",1.62 µM
same,potency estimated from few doses,"[2]; compound concentrations:100 nM and 1000 nM (sheet 'Lestaurtinib' of Supplementary Table 1),run:Lestaurtinib_02601_R3,Plate:MR018",1.61 µM
same,potency estimated from few doses,[2]; [9],1.51 µM
same,potency estimated from few doses,[2]; [10],1.43 µM
same,potency estimated from few doses,"[2]; compound concentrations:100 nM and 1000 nM (sheet 'Lestaurtinib' of Supplementary Table 1),run:Lestaurtinib_02624_R2,Plate:MR020",1.76 µM
same,potency estimated from few doses,[2]; [11],1.43 µM
same,potency estimated from few doses,[2]; [12],1.21 µM
same,potency estimated from few doses,"[2]; compound concentrations:100 nM and 1000 nM (sheet 'Lestaurtinib' of Supplementary Table 1),run:Lestaurtinib_02741_R1,Plate:MR023",1.34 µM
same,potency estimated from few doses,"[2]; compound concentrations:100 nM and 1000 nM (sheet 'Lestaurtinib' of Supplementary Table 1),run:Lestaurtinib_02741_R2,Plate:MR023",0.998 µM
same,potency estimated from few doses,[2]; [13],1.15 µM
same,potency estimated from few doses,"[2]; compound concentrations:100 nM and 1000 nM (sheet 'Lestaurtinib' of Supplementary Table 1),run:Lestaurtinib_02748_R3,Plate:MR024",1.44 µM
same,potency estimated from few doses,[2]; [14],1.24 µM
same,potency estimated from few doses,[2]; [15],1.44 µM
same,potency estimated from few doses,[2]; [16],0.907 µM
same,potency estimated from few doses,"[2]; compound concentrations:100 nM and 1000 nM (sheet 'Lestaurtinib' of Supplementary Table 1),run:Lestaurtinib_02768_R1,Plate:MR028",2.15 µM
same,potency estimated from few doses,[2]; [17],2.24 µM
same,potency estimated from few doses,"[2]; compound concentrations:100 nM and 1000 nM (sheet 'Lestaurtinib' of Supplementary Table 1),run:Lestaurtinib_02795_R1,Plate:MR022",1.41 µM
same,potency estimated from few doses,[2]; [18],0.75 µM
same,potency estimated from few doses,[2]; [19],0.996 µM
same,potency estimated from few doses,"[2]; compound concentrations:100 nM and 1000 nM (sheet 'Lestaurtinib' of Supplementary Table 1),run:Lestaurtinib_02802_R2,Plate:MR029",0.924 µM
same,potency estimated from few doses,"[2]; compound concentrations:100 nM and 1000 nM (sheet 'Lestaurtinib' of Supplementary Table 1),run:Lestaurtinib_02802_R3,Plate:MR029",1.41 µM
same,potency estimated from few doses,"[2]; compound concentrations:100 nM and 1000 nM (sheet 'Lestaurtinib' of Supplementary Table 1),run:Lestaurtinib_02896_R3,Plate:MR030",0.953 µM
same,potency estimated from few doses,"[2]; compound concentrations:100 nM and 1000 nM (sheet 'Lestaurtinib' of Supplementary Table 1),run:Lestaurtinib_03252_R2,Plate:MR032",1.31 µM
same,potency estimated from few doses,[2]; [20],0.896 µM
same,potency estimated from few doses,[2]; [21],1.54 µM
same,potency estimated from few doses,"[2]; compound concentrations:100 nM and 1000 nM (sheet 'Lestaurtinib' of Supplementary Table 1),run:Lestaurtinib_03260_R3,Plate:MR033",0.806 µM
